Results on 43 molecules are retold here after PubChem BioAssay AID1259417 (TB Discovery Research, Infectious Disease Research Institute, 2018).

The campaign covered roughly 1,100 compounds. About 760 (69%) were called active. The rule behind the calls is not given here. So high a share suggests a set chosen from earlier hits. Some of the results follow.

This test can be described thus: M. tuberculosis growth inhibition, HTS (AID 1259417).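 Note: bacteria grown with compound for 5 days at 37 °C.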 Conditions: stronger effect = higher value, concentration not given here.
[1] abbreviates: M. tuberculosis DsRed fluorescence growth inhibition.
Where [2] appears, read: M. tuberculosis growth inhibition.

As a reminder, the inhibition is the relative decrease from the control value, in per cent. For `COC(=O)c1sc(NC(=O)c2c(F)c(F)c(F)c(F)c2F)c(C(N)=O)c1C`, the inhibition was 98.6% (active) under setting [1] and 96.9% under setting [2].

As for `COc1cccc(-c2nnc(NC(=O)C=Cc3cccs3)o2)c1`, the inhibition under setting [1] is -4.21% (inactive) and the inhibition under setting [2] came to 4.98%.

Turning to `O=C(Nc1nnc(-c2ccc3c(c2)CCCC3)o1)c1ccco1`, the inhibition under setting [1] was 9.46% (inactive) and the inhibition under setting [2] was 22.5%.

Regarding `O=C(Oc1cccc2cccnc12)c1ccc(Cl)c(S(=O)(=O)N2CCOCC2)c1`, the inhibition was 100% (active) under setting [1] and 101% under setting [2].

As for `Cc1ccc2sc(N(CCCn3ccnc3)C(=O)c3cccs3)nc2c1C`, the inhibition under setting [1] is 98.3% (active) and the inhibition under setting [2] came out at 99.1%.

As for `O=Cc1ccc2oc3nc4n(c(=O)c3c(=O)c2c1)CCCS4`, the inhibition by setting is: under setting [1], 96.9% (active); under setting [2], 95.6%.

As to `COc1ccc(Cl)cc1NC(=O)C(C)N1CCN(C/C=C/c2ccccc2)CC1` (stereo unspecified), the inhibition is, setting by setting: under setting [1], -0.555% (inactive); under setting [2], -22.8%.

Take `COc1ccc(-c2nnc(SCC(=O)Nc3ccc([N+](=O)[O-])cc3)o2)cc1`: the inhibition under setting [1] is 23.1% (active) and the inhibition under setting [2] stood at 88.8%.

As to `CCOC(=O)c1c(C)oc2ccc(OC(=O)c3cccs3)cc12`, the inhibition is, setting by setting: under setting [1], -0.261% (inactive); under setting [2], 2.41%.

`COc1ccccc1NC(=O)CSc1nc2cc3ccccc3cc2[nH]1`: the inhibition is -0.285% (inactive) under setting [1] and -21.7% under setting [2].

Regarding `C=CCSc1nnc(-c2ccc([N+](=O)[O-])cc2)o1`, the inhibition is, setting by setting: under setting [1], 99.2% (active); under setting [2], 99.1%.

For the molecule `Cc1ccc(-c2nc3c(cnn3-c3ccccc3)c(=O)o2)cc1`, the inhibition is 4.19% (inactive) under setting [1] and -0.344% under setting [2].

In the case of `CCn1ccnc1CN(C)Cc1cn(-c2cccc(C)c2)nc1-c1cccc(F)c1`, the inhibition runs as follows: under setting [1], 18.2% (inactive); under setting [2], 15.5%.

Turning to `Cc1ccccc1C(=O)Nc1nnc(-c2ccc(Cl)cc2)o1`, the inhibition under setting [1] was 83.5% (active) and the inhibition under setting [2] was determined as 90.7%.

For the molecule `CCCS(=O)(=O)c1nnnn1-c1cccc(OC)c1`, the inhibition reads like this: under setting [1], 101% (active); under setting [2], 100%.

`Cc1cc(OCCCCn2ccnc2)ccc1C(C)C`: the inhibition is 99.8% (active) under setting [1] and 98.9% under setting [2].

`Cc1cccc(C(=O)N2N=C(c3ccc(Br)cc3)CC2(O)C(F)(F)F)c1` (stereo unspecified): the inhibition reads like this: under setting [1], 12.2% (active); under setting [2], 41%.

Take `CCOC(=O)c1cnc(-n2nc(C)cc2C)nc1Nc1ccc(OC)cc1`: the inhibition runs as follows: under setting [1], 54% (active); under setting [2], 30.7%.

For `Cc1cc(C)n(-c2nc(NC(C)C)nc(NC(C)C)n2)n1`, the inhibition was 43.1% (active) under setting [1] and 41.4% under setting [2].

For the molecule `COC(=O)COc1ccc(-c2ccc(C)cc2)cc1`, the inhibition by setting is: under setting [1], 35.7% (active); under setting [2], 70.9%.

For the molecule `O=C(NCCN1CCOCC1)c1ccc([N+](=O)[O-])cc1[N+](=O)[O-]`, the inhibition was 98.1% (active) under setting [1] and 94.6% under setting [2].

In the case of `O=c1cc(-c2c(F)c(F)c(F)c(F)c2F)oc2ccccc12`, the inhibition was 99.2% (active) under setting [1] and 96.4% under setting [2].

In the case of `O=C(CCN1C(=O)c2ccccc2C1=O)Oc1cccc2cccnc12`, the inhibition under setting [1] was 99.5% (active) and the inhibition under setting [2] was 100%.

With `CCn1nnc(NC(=O)c2sc3ccccc3c2Cl)n1`, the inhibition under setting [1] was 41.4% (active) and the inhibition under setting [2] was determined as 47.8%.

With `CCOC(=O)CSc1nnc(-c2cccc(Br)c2)o1`, the inhibition was 67.1% (active) under setting [1] and 85.8% under setting [2].

Consider `O=C(Nc1nnc(-c2ccco2)o1)c1ccc(Oc2ccccc2)cc1`, for which the inhibition is, setting by setting: under setting [1], 70.2% (active); under setting [2], 86.6%.

With `CCOC(=O)COc1ccc(C(=O)NC2CCCCC2)cc1`, the inhibition reads like this: under setting [1], 1.79% (inactive); under setting [2], -15.3%.

For the molecule `Cc1ccc(-n2cc(-c3ccccc3)c3c(NCc4cccnc4)ncnc32)cc1`, the inhibition reads like this: under setting [1], 19.7% (inactive); under setting [2], -7.61%.

For `COc1ccc(C2=CC(c3c(C)nn(-c4ccccc4)c3Cl)n3nnnc3N2)cc1OC` (stereo unspecified), the inhibition is, setting by setting: under setting [1], 99.1% (active); under setting [2], 93.4%.

As to `CCC(C)c1ccc(O)c(NC(=S)NC(=O)c2ccc(-c3ccc(Cl)cc3)o2)c1` (stereo unspecified), the inhibition reads like this: under setting [1], 74.3% (active); under setting [2], 78.2%.

Consider `CCOC(=O)c1cc(CC)sc1NC(=O)c1cc2ccccc2oc1=O`, for which the inhibition under setting [1] was 23.7% (active) and the inhibition under setting [2] was 60.6%.

`O=C(c1ccccc1)c1ccc(OCC(O)Cn2cnc3ccccc32)cc1` (stereo unspecified): the inhibition under setting [1] was -0.545% (inactive) and the inhibition under setting [2] was -3.24%.

With `O=C(c1cccs1)N(CCCn1ccnc1)c1nc2c(F)cc(F)cc2s1`, the inhibition is, setting by setting: under setting [1], 73.3% (active); under setting [2], 81.6%.

On to `CCc1ccc(/C=c2\s/c(=C/C(=O)C(C)(C)C)[nH]c2=O)cc1`, for which the inhibition under setting [1] was 99.8% (active) and the inhibition under setting [2] amounted to 99.5%.

For the molecule `COc1ccc(C(=O)Nc2cc(OC)c(NC(=O)c3ccco3)cc2OC)cc1`, the inhibition reads like this: under setting [1], 0.929% (inactive); under setting [2], -7.24%.

On to `Cc1cc2ncn(Cc3ccc(C(C)C)cc3)c2cc1C`, for which the inhibition under setting [1] is 90.4% (active) and the inhibition under setting [2] came out at 98.3%.

For the molecule `COc1cc(NC(=O)c2ccc3c(c2)OCCO3)ccc1NC(=O)c1ccccc1Cl`, the inhibition is, setting by setting: under setting [1], 2.06% (inactive); under setting [2], 9.67%.

As for `Cc1ccc(C)c(-c2nnc(NC(=O)c3ccc([N+](=O)[O-])o3)o2)c1`, the inhibition runs as follows: under setting [1], 12.4% (inactive); under setting [2], 1.93%.

Take `CC(C(=O)OCc1ccccc1)n1cnc2scc(-c3ccc(Br)cc3)c2c1=O` (stereo unspecified): the inhibition was -4.93% (inactive) under setting [1] and -4.92% under setting [2].

On to `CC1=NN(c2nc3ccccc3s2)C(=O)C1Cc1cccc2ccccc12` (stereo unspecified), for which the inhibition by setting is: under setting [1], -2.3% (inactive); under setting [2], 21.1%.

On to `O=c1oc(-c2ccccc2Br)nc2sc3c(c12)CCCC3`, for which the inhibition under setting [1] was 99.7% (active) and the inhibition under setting [2] turned out to be 98.6%.

Consider `C=CCOC(=O)COc1ccc2c(-c3cc4ccccc4oc3=O)cc(=O)oc2c1`, for which the inhibition runs as follows: under setting [1], 37.7% (active); under setting [2], 60.7%.

As for `CC(=O)c1cccc(Nc2nc(-c3ccccn3)cs2)c1`, the inhibition under setting [1] is 70.5% (active) and the inhibition under setting [2] came out at 74.6%.
